Screening data: PubChem BioAssay, National Center for Advancing Translational Sciences (NCATS)
OvCa metastasis – blocks SKOV3ip1 adhesion and invasion in omental model. SKOV3ip1-GFP adhesion/invasion on 3D omental model, fluorescence. Potency, µM (doses to about 45.8 µM), for the others: at the top dose activity change, negative = inhibition, usual class: inhibitors. actives 0.1% (n = 46,000). AID 1963576;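 note: plate controls were DMSO wells for no effect and tomatine positive control wells for full effect; nearly all actives have a fitted effect of over 65% in size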
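Adhesion/invasion was scored as fixed GFP-labeled SKOV3ip1 cell counts (488/509 nm), normalized to DMSO and tomatine controls. Cancer cells in serum-free medium, with four compound doses (0.36-46 umol/L), sat 2 hr at RT then 16 hr at 37 C on a 48 hr fibroblast/mesothelial/ECM culture.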
p53null 32C kill – p53 null cell cytotoxicity, permissive temperature; Potency, µM (titrated, usually from 46.1 µM), without a hit: at the top dose activity change, negative = cytotoxicity, actives largely listed as cytotoxic; AID 903; actives 0.62% (n = 55,000); H1299-neo p53 null cells, ATP luminescence, 24 h, 32C;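 note: 0% = DMSO only and -100% = full killing by 100 µM tamoxifen; nearly all actives have a fitted effect of over 55% in size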
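Luminescent ATP readout gave cell viability of p53-null H1299-neo cells after a 24 h compound exposure at the permissive 32C. Titrations ran up to 46 uM, and AC50s were fitted with the standard Hill equation.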
mTORC1 inh – reduces mTORC1 signaling in Tsc2 and p53 null MEF cells; Tsc2-/- p53-/- MEF, phospho-rpS6 immunofluorescence/PI, 24 h; actives 0.78% (n = 44,000); Potency, µM (titrated, usually from 38.3 µM), for the others: at the highest dose activity change, negative = inhibition, usual class: inhibitors;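 note: plate controls were DMSO for no effect and rapamycin for full effect; nearly all actives have a fitted effect of over 50% in size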
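Cell-based qHTS: Tsc2-/- p53-/- MEF, 24 h cpd, 37 °C; fix/perm, anti-phospho-S6 Alexa-488 + PI; Acumen 488 nm scan; pS6/PI ratio, % positive cells; rapamycin 7.5 nM = inhibition ref; PI count = viability.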
p53null 39C kill – kills p53 null cells at the nonpermissive temperature. Potency, µM (titrated, usually from 46.1 µM), for the others: at the top dose activity, negative = cell killing, usual class: cytotoxic. actives 0.97% (n = 55,000). AID 904. H1299 p53-null (neo) cells, 39C, ATPlite viability, 24 h;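 note: 0% = DMSO only and -100% = full killing by 100 µM tamoxifen; nearly all actives have a fitted effect of over 50% in size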
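Cells seeded at 600/well, 37C overnight. Compound added (up to 46 uM), plates shifted to 39C for 24 hr. ATPlite added, luminescence read after 20 min at room temperature.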
S16 viability – cytotoxicity in S16 Pmp22-F2sN Schwann cells; Potency, µM (titrated, usually from 57.5 µM), for the others: at the top dose activity change, negative = cytotoxicity, most hits filed as cytotoxic; AID 1508642; actives 0.48% (n = 43,000); S16 Pmp22-F2sN Schwann cells viability, CellTiter-Glo, 24 h; note: nearly all actives have a fitted effect of over 65% in size
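Rat S16 Schwann reporter line, 24 h treatment with library compounds delivered at 23 nL per well. Cell viability by CellTiter-Glo luminescence.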
PMP22 txn – modulators of PMP22 gene transcription in S16 Schwann cells | S16 Pmp22-F2sN Schwann cells (luciferase reporters placed in the Pmp22 gene), FLuc/NLuc coincidence luminescence, 24 h | Potency, µM (series often up to 57.5 µM), without a hit: at the highest dose activity change, negative = inhibition, actives largely listed as inhibitors | actives 2% (n = 43,000); active = clear falling dose curves in both reporters; inconclusive = both reporters move, but less clearly or upward; inactive = either reporter flat; the % is the NLuc reporter signal
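Rat S16 Pmp22-F2sN cells, 500-1,000/well in phenol red-free DMEM + 10% FBS, compound-treated 24 h (37C, 5% CO2). Luminescence: FLuc read, Stop&Glo added, NLuc read.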
* = called active by the depositor; i = inactive; ? = inconclusive; nt = not tested or not shown. In the library only some 3% were active in any assay of this set; here they are far more common. Unless noted, calls come from the whole dose curve; as a rule, active = well fitted curve in the direction sought with a large enough effect; inconclusive = small, poorly fitted or top-dose-only effect, or another doubt; inactive = no such curve, though single readings can be large; an effect the other way counts as inactive or inconclusive. Unless noted, % is set by controls: 0 for no effect and ±100 for the full control effect; potency is the fitted concentration of half-maximal effect.

SMILES | OvCa metastasis | p53null 32C kill | mTORC1 inh | p53null 39C kill | S16 viability | PMP22 txn
CCCCCn1c(=O)[nH]c2cc(C(=O)Nc3cc(OC)cc(OC)c3)ccc2c1=O | i | -14% | 1% | -3% | 3% | ?
CCOC(=O)c1cc2c(=O)n3ccccc3nc2n(CC2CCCO2)c1=NC(=O)c1cc(C)cc(C)c1 (centres undefined) | 1% | ? | -6% | ? | ? | 1.5µM*
CC1=C(CO)C(=O)O[C@@H]([C@@H](C)[C@H]2CC[C@H]3[C@@H]4C[C@H]5O[C@]56[C@@H](O)C=CC(=O)[C@]6(C)[C@@H]4CC[C@]23C)C1 | 4.7µM* | nt | nt | nt | nt | nt
CCN(CC)c1ccc(NS(=O)(=O)c2ccc(-c3cnc(C4CC4)o3)cc2)c(C)c1 | i | ? | 0% | 48% | 1.8µM* | ?
COc1ccc2nc(-c3cccc(N)c3)[nH]c2c1 | nt | 10µM* | nt | 8.9µM* | nt | nt
COc1ccc(CNC(=O)C2CCN(c3nnc(C)c4c(C)n(-c5ccc(C)cc5)nc34)CC2)cc1 | ? | ? | 1% | 13µM* | ? | ?
CCCCN(CC)CCCNC(=O)c1cc2c(=O)oc3ccc(C)cc3c2s1 | i | 3% | -2% | 10% | 6% | ?
CC[C@@H](C)[C@H](NC(=O)[C@H](CC1CCCCC1)NC(=O)c1ccno1)C(=O)N1CCC2(CCc3ccccc32)CC1 | -32% | nt | nt | nt | nt | nt
O=C(NC1CCN(Cc2ccccc2)CC1)c1ccc(Cn2c(=O)c3ccccc3n(Cc3ccccc3)c2=O)cc1 | i | 6% | -8% | 15% | 6% | -32%
CSc1ccc(C(=O)Nc2ccc(-c3nc4ccccc4s3)c(O)c2)cc1 | -18% | -2% | 0% | 3% | 1% | -33%
COc1ccccc1[C@H](c1cccc2ccccc12)[C@@](C)(C#N)C(=O)N1CCC(c2cccc(C(F)(F)F)c2)CC1 | -1% | nt | nt | nt | nt | nt
Cc1ccc(CNC(=O)c2cccc(Nc3nc4ccccc4n4nnnc34)c2)cc1 | -2% | -12% | 0% | -23% | 8.9µM* | 11µM*
Cc1ccc(C(=O)CC2(O)C(=O)N(Cc3ccccc3)c3ccc(Br)cc32)cc1 (centres undefined) | ? | -25% | 10µM* | ? | -26% | ?
Cc1cc(Cl)ccc1NC(=O)CN1C(=O)C(=O)c2ccccc21 | -7% | -8% | 10µM* | -16% | ? | ?
CC(=O)c1ccc(NC(=O)/C=C/c2ccc(C)o2)cc1 | i | 13µM* | 0% | ? | nt | nt
CCN(CC)CCNC(=O)c1ccc(Cn2c(=O)c3cccn3c3cccnc32)cc1 | -5% | 2% | 3.3µM* | -23% | 1% | -25%
Cc1ccc(C(Nc2ccccn2)c2ccc3cccnc3c2O)cc1 (centres undefined) | -28% | ? | -19% | 4µM* | 32µM* | ?
CC(=O)c1ccc(NC(=O)c2nc(-c3ccccc3)n(-c3ccccc3)n2)cc1 | i | 4% | 3% | ? | 13% | ?
O=C(NCCN1CCCCC1)c1ccc(Cn2c(SCc3ccccc3)nc3cccnc32)cc1 | ? | 16µM* | -6% | 13µM* | ? | -13%
Cc1ccc(NC(=O)CCc2c(C)nn(-c3ccc(N4CCCCC4)nn3)c2C)cc1F | i | ? | -14% | 7.9µM* | nt | nt
CCCn1c(/C=C/c2ccccc2)nc2ccccc21 | -1% | 16µM* | -8% | ? | -5% | -11%
C[C@@H]1CCO[C@H]2Cn3cc(C(=O)NCc4ccc(F)cc4F)c(=O)c(O)c3C(=O)N12 | 0% | nt | nt | nt | nt | nt
Cc1ccc(NC(=O)c2nnn(Cc3cccc(C(F)(F)F)c3)c2N)c(C)c1 | i | -3% | ? | 37% | ? | 6µM*
CCCCCn1c(=O)[nH]c2cc(C(=O)NCc3ccc(Cl)cc3)ccc2c1=O | 45% | 1% | 5% | -9% | 2% | -1%
CC(=O)c1ccc(S(=O)(=O)Nc2cccc(-c3ccc(N4CCCCC4)nn3)c2)cc1 | 8% | 10µM* | 3% | 7.9µM* | nt | nt
SMILES | OvCa metastasis | p53null 32C kill | mTORC1 inh | p53null 39C kill | S16 viability | PMP22 txn
O=S(=O)(Nc1cccc(-c2ccc(N3CCCCCC3)nn2)c1)c1ccccc1 | i | -20% | -3% | ? | nt | nt
CCc1ccc(OCC(=O)Nc2ccc3oc(-c4ccc(OC)cc4)nc3c2)cc1 | -2% | -5% | 13µM* | -9% | 17% | -10%
O=C(Nc1cccc(C(F)(F)F)c1)Nc1cc(S(=O)(=O)NC2CC2)ccc1-c1ccsc1 | -15% | nt | nt | nt | nt | nt
Cc1cnc(NC(=O)Nc2cc(Br)c(C)cc2OC[C@@H]2CNCCO2)cn1 | 4% | nt | nt | nt | nt | nt
CN1N=C(N)c2cn([C@@H]3O[C@H](COP(=O)(O)O)[C@@H](O)[C@@H]3O)c3ncnc1c23 | 2% | nt | nt | nt | nt | nt
Cc1c(CCOc2ccc(C(=O)O)cc2)c2cc(Cl)ccc2n1C(c1ccccc1)c1ccccc1 | -5% | nt | nt | nt | nt | nt
CCn1c(=O)c2c(nc(C=Cc3ccc(OC)c(OC)c3)n2C)n(CC)c1=O | -9% | nt | nt | nt | nt | nt
CNC(=O)c1ccc(NC(=O)c2nsc3ccccc23)cc1 | -1% | 6.3µM* | 2% | 5µM* | -24% | 21%
COc1cc2nccc(Oc3ccc(NC(=O)NC4CC4)c(Cl)c3)c2cc1C(N)=O | -1% | nt | nt | nt | nt | nt
CCOC(=O)c1ccc(N2C(=O)c3n[nH]c(-c4ccco4)c3C2c2ccc(OCC)cc2)cc1 (centres undefined) | ? | 32% | 13µM* | 40% | ? | ?
CCOc1ccccc1NS(=O)(=O)c1ccc(-c2cnc(C3CC3)o2)cc1 | 10% | -6% | ? | ? | -17% | ?
Cc1ccc([N+](=O)[O-])cc1S(=O)(=O)N(C)N=Cc1cnc2ccc(Br)cn12 | 24% | nt | nt | nt | nt | nt
Oc1ccc(Nc2nc(-c3ccc(Cl)cc3)nc3ccccc23)cc1 | -16% | ? | ? | 16µM* | ? | ?
NC(=O)c1ccccc1N/C=C/C(=O)c1cccs1 | nt | 13µM* | nt | 11µM* | nt | nt
Cc1c(CN2CCN(S(C)(=O)=O)CC2)sc2c(N3CCOCC3)nc(-c3cnc(N)nc3)nc12 | -2% | nt | nt | nt | nt | nt
